PubChem BioAssay (NCATS)
Records with an inconclusive call do not appear. Unmarked numbers belong to inactive results. The source made the active and inactive calls. Calls come from the whole dose curve; as a rule, active = well fitted activation curve with a large enough effect in the signal ratio; inconclusive = small, poorly fitted or top-dose-only effect, or effect the other way, or a change in a side signal; inactive = flat fitted curve, though single readings scatter; the % refers to the signal ratio.

Test: qHTS assay for small molecule agonists of the antioxidant response element (ARE) signaling pathway (AID 651741); for activation: % of control where 0% means no effect
Details: HepG2 ARE-bla reporter, beta-lactamase FRET ratio, 16 h; series mostly up to 96 µM; activation: at the top concentration
Source text: National Center for Advancing Translational Sciences [NCATS]
NIH Chemical Genomics Center [NCGC]
U.S. Environmental Protection Agency [EPA]
National Institutes of Environmental Health Sciences [NIEHS]
National Toxicology Program [NTP]
Oxidative stress has been implicated in the pathogenesis of a variety of diseases ranging from cancer to neurodegeneration. The antioxidant response element (ARE) signaling pathway plays an important role in the amelioration of oxidative stress. The CellSensor ARE-bla HepG2 cell line (Invitrogen) can be used for analyzing the Nrf2/antioxidant response signaling pathway. Nrf2 (NF-E2-related factor 2) and Nrf1 are transcription factors that bind to AREs and activate these genes. The CellSensor ARE-bla Hep G2 cell line contains a beta-lactamase reporter gene under control of the Antioxidant Response Element (ARE) stably integrated into HepG2 cells. The activation of the report gene under culture conditions can be detected by fluorescence intensity. This cell line can be used to screen chemicals in a 1536-well plate format and to identify agonists that induce oxidative stress.
The ARE-bla cells were dispensed at 2,000 cells/5 ul/well in 1536-well black wall/clear bottom plates using a Multidrop dispenser. After the assay plates were incubated at a 37 C/5% CO2 incubator for 5 hours, 23 nL of compounds dissolved in DMSO, positive controls or DMSO only was transferred to the assay plate by a pin tool. The plates were incubated at 37 C for 16 hours. After 1 uL of LiveBLAzer B/G FRET substrate was added using a Flying Reagent Dispenser, the plates were incubated at room temperature for 2 hours, and fluorescence intensity was measured by an Envision plate reader.
Potency is the fitted concentration of half-maximal effect.

| Structure (SMILES) | activation | Potency |
| --- | --- | --- |
| Cc1cscn1 | -1.11% |  |
| O=[N+]([O-])c1cccc(Cl)c1 | 4.76% |  |
| O=C(O)c1ccc(Cl)c(Cl)c1 | 3.64% |  |
| NC(=O)NC(N)=O | -1.77% |  |
| CCCCC(CC)CO (stereo not given) | -2.87% |  |
| Cc1cccc(C(=O)O)c1 | -1.73% |  |
| CCCCOCCOCCSC#N | 0.406% |  |
| CC(C)N(C)C | 4% |  |
| Cc1ccccc1C(=O)O | -1.31% |  |
| NCCCCCCN | 5.15% |  |
| CC(=O)C1(C)CC2=C(CCCC2(C)C)CC1C (stereo not given) | 0.102% |  |
| C1CCC2OC2C1 (stereo not given) | -0.3% |  |
| Nc1cc([N+](=O)[O-])ccc1C(=O)O | 3.92% |  |
| O=P(O)(OCc1ccccc1)OCc1ccccc1 | 4.77% |  |
| NC=O | -1.28% |  |
| O=Nc1ccc(NO)cc1 |  | 13.3 µM (active) |
| O=C(O)CNC(=O)c1ccc(CO)o1 | 1.62% |  |
| FC(F)(F)c1ccccc1Cl | 6.77% |  |
| O=C(O)CNC(=O)c1ccc([N+](=O)[O-])cc1 | -0.3% |  |
| CC(CCl)OC(C)CCl (stereo not given) | 0.181% |  |

| Structure (SMILES) | activation | Potency |
| --- | --- | --- |
| CC(=O)c1nccs1 | 1.18% |  |
| C=CCOC(=O)COCCC(C)C | -2.84% |  |
| CC(C)C=O | -0.735% |  |
| O=c1[nH][nH]c(=O)c2cc([N+](=O)[O-])ccc12 | 4.3% |  |
| FC(F)(F)c1cccc(Cl)c1 | 1.57% |  |
| O=C(Cl)c1cccc([N+](=O)[O-])c1 | 11.1% |  |
| OC1CCCC1 | 0.93% |  |
| O=C(O)c1c(Cl)cccc1Cl | 1.1% |  |
| CC(N)CN (stereo not given) | 3.45% |  |
| CC(O)CC(C)O (stereo not given) | 2.87% |  |
| CCCCCO | 2.45% |  |
| CCOCCOCC | 3.4% |  |
| Nc1c(Cl)cc(Cl)cc1Cl | 6.27% |  |
| O=C1CCC(=O)O1 | 2.41% |  |
| Cc1cc(C)cc([N+](=O)[O-])c1 | 4.73% |  |
| CC(C)=CCC/C(C)=C/C=O |  | inactive |
| O=[N+]([O-])c1ccc(CCO)cc1 | -0.571% |  |
| Cc1cc(C)cc(N)c1 | 0.666% |  |
| N#CC1(O)CCCCC1 | -2.32% |  |
| Cc1ccc(Cl)cc1 | 0.0442% |  |
